This note sets out measurements from PMC12820563, “FoxP3 forms a head-to-head dimer in vivo and stabilizes its multimerization on adjacent microsatellites”.

Whole data set: some 16,000 sequences, median “rpm ratio (pull-down/input)” near 0.94, cut for the highest 2% near 1.7. The list comes from a sample in which the highest values are over-represented; it also holds similar and randomly drawn sequences.

The test addresses T1, MBP-FoxP1dN (Mus musculus, UniProt P58462 326-579).
T1 sequence: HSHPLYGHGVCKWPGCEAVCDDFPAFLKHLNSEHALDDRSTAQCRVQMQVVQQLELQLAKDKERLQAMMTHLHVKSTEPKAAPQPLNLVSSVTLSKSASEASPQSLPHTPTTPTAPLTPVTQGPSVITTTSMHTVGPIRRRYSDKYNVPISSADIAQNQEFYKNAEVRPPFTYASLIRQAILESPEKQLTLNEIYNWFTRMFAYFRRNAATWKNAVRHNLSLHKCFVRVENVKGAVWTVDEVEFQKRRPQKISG
Nature of the test: PD-seq (MBP pull-down with sequencing); 20 mM Tris-HCl pH 7.5, 100 mM NaCl, 1.5 mM MgCl2, 0.4 uM protein, 0.1 uM dsDNA library, 30 min, room temperature, amylose pull-down; high values mean tight binding. The settings on record: protein: recombinant; tags: His6-MBP; chain copies: 2; dsDNA, one strand shown. Summed up: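 Binding is the reads-per-million enrichment of pull-down relative to input, pooled across replicates. For this, 0.4 µM His6-MBP-tagged mouse FoxP3 or FoxP1 fragment lacking the N-terminus, made in E. coli, was incubated with 0.1 µM Klenow-filled double-stranded degenerate DNA library for 30 min at room temperature in Tris pH 7.5 buffer with NaCl and MgCl2. Complexes bound to amylose resin were washed three times before proteinase K released the DNA for PCR barcoding and Illumina sequencing.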
Turning to “GATGATTGTTCTCCCAGCTGATGAATTATTTGTATCGAGTAAACAAATTTTCCTAATCTTTCTGTTCAAGCGCCATCTAC”, the binding signal was 2 RPM ratio (pull-down/input).

For the sequence “GATGATTGTTCTCCCAGCTGATGAATTTTATGTGTCGAGTAAACAAATTTTCCTAATCTTTCTGTTCAAGCGCCATCTAC”, the binding signal is 1.13 RPM ratio (pull-down/input).

For the sequence “GATGATTGTTCTCCCAGCTGATGAATTGACGCTTTCGAGTAAACAAATTTTCCTAATCTTTCTGTTCAAGCGCCATCTAC”, the binding signal is 1.33 RPM ratio (pull-down/input).

“GATGATTGTTCTCCCAGCTGATGAATTTTCCCTCTCGAGTAAACAAATTTTCCTAATCTTTCTGTTCAAGCGCCATCTAC”: the binding signal is 0.877 RPM ratio (pull-down/input).

Consider “GATGATTGTTCTCCCAGCTGATGAATTCATGCATTCGAGTAAACAAATTTTCCTAATCTTTCTGTTCAAGCGCCATCTAC”, for which the binding signal was 1.29 RPM ratio (pull-down/input).

In the case of “GATGATTGTTCTCCCAGCTGATGAATTGACGAACTCGAGTAAACAAATTTTCCTAATCTTTCTGTTCAAGCGCCATCTAC”, the binding signal is 1.03 RPM ratio (pull-down/input).

Take “GATGATTGTTCTCCCAGCTGATGAATTTTACATATCGAGTAAACAAATTTTCCTAATCTTTCTGTTCAAGCGCCATCTAC”: the binding signal is 0.97 RPM ratio (pull-down/input).

Take “GATGATTGTTCTCCCAGCTGATGAATTGCGTACGTCGAGTAAACAAATTTTCCTAATCTTTCTGTTCAAGCGCCATCTAC”: the binding signal was 1.1 RPM ratio (pull-down/input).

Take “GATGATTGTTCTCCCAGCTGATGAATTTGTTTCGTCGAGTAAACAAATTTTCCTAATCTTTCTGTTCAAGCGCCATCTAC”: the binding signal is 1.3 RPM ratio (pull-down/input).

Regarding “GATGATTGTTCTCCCAGCTGATGAATTTGTGTTGTCGAGTAAACAAATTTTCCTAATCTTTCTGTTCAAGCGCCATCTAC”, the binding signal is 2.64 RPM ratio (pull-down/input).

As for “GATGATTGTTCTCCCAGCTGATGAATTCTTCACATCGAGTAAACAAATTTTCCTAATCTTTCTGTTCAAGCGCCATCTAC”, the binding signal is 1.08 RPM ratio (pull-down/input).

For the sequence “GATGATTGTTCTCCCAGCTGATGAATTCGCCCGATCGAGTAAACAAATTTTCCTAATCTTTCTGTTCAAGCGCCATCTAC”, the binding signal is 0.901 RPM ratio (pull-down/input).

Regarding “GATGATTGTTCTCCCAGCTGATGAATTATTTATGTCGAGTAAACAAATTTTCCTAATCTTTCTGTTCAAGCGCCATCTAC”, the binding signal is 1.83 RPM ratio (pull-down/input).

Regarding “GATGATTGTTCTCCCAGCTGATGAATTAGGAACGTCGAGTAAACAAATTTTCCTAATCTTTCTGTTCAAGCGCCATCTAC”, the binding signal was 0.882 RPM ratio (pull-down/input).

In the case of “GATGATTGTTCTCCCAGCTGATGAATTTTGGCGATCGAGTAAACAAATTTTCCTAATCTTTCTGTTCAAGCGCCATCTAC”, the binding signal is 0.955 RPM ratio (pull-down/input).

With “GATGATTGTTCTCCCAGCTGATGAATTCTGTGTATCGAGTAAACAAATTTTCCTAATCTTTCTGTTCAAGCGCCATCTAC”, the binding signal was 1.79 RPM ratio (pull-down/input).

For the sequence “GATGATTGTTCTCCCAGCTGATGAATTGTCACATTCGAGTAAACAAATTTTCCTAATCTTTCTGTTCAAGCGCCATCTAC”, the binding signal was 1.2 RPM ratio (pull-down/input).

Turning to “GATGATTGTTCTCCCAGCTGATGAATTCGGGATTTCGAGTAAACAAATTTTCCTAATCTTTCTGTTCAAGCGCCATCTAC”, the binding signal was 0.851 RPM ratio (pull-down/input).

Regarding “GATGATTGTTCTCCCAGCTGATGAATTTGTTGGTTCGAGTAAACAAATTTTCCTAATCTTTCTGTTCAAGCGCCATCTAC”, the binding signal was 2.02 RPM ratio (pull-down/input).

On to “GATGATTGTTCTCCCAGCTGATGAATTATTTTTTTCGAGTAAACAAATTTTCCTAATCTTTCTGTTCAAGCGCCATCTAC”, for which the binding signal is 1.5 RPM ratio (pull-down/input).

“GATGATTGTTCTCCCAGCTGATGAATTTGCTTTATCGAGTAAACAAATTTTCCTAATCTTTCTGTTCAAGCGCCATCTAC”: the binding signal is 1.1 RPM ratio (pull-down/input).

As for “GATGATTGTTCTCCCAGCTGATGAATTTCAGTTATCGAGTAAACAAATTTTCCTAATCTTTCTGTTCAAGCGCCATCTAC”, the binding signal was 1.02 RPM ratio (pull-down/input).

For “GATGATTGTTCTCCCAGCTGATGAATTTTTGCTATCGAGTAAACAAATTTTCCTAATCTTTCTGTTCAAGCGCCATCTAC”, the binding signal is 1.21 RPM ratio (pull-down/input).

In the case of “GATGATTGTTCTCCCAGCTGATGAATTCTTAATATCGAGTAAACAAATTTTCCTAATCTTTCTGTTCAAGCGCCATCTAC”, the binding signal is 1.08 RPM ratio (pull-down/input).

With “GATGATTGTTCTCCCAGCTGATGAATTCAACATTTCGAGTAAACAAATTTTCCTAATCTTTCTGTTCAAGCGCCATCTAC”, the binding signal was 0.941 RPM ratio (pull-down/input).

Regarding “GATGATTGTTCTCCCAGCTGATGAATTCCTTAGATCGAGTAAACAAATTTTCCTAATCTTTCTGTTCAAGCGCCATCTAC”, the binding signal was 0.924 RPM ratio (pull-down/input).

In the case of “GATGATTGTTCTCCCAGCTGATGAATTAAAATATTCGAGTAAACAAATTTTCCTAATCTTTCTGTTCAAGCGCCATCTAC”, the binding signal is 1.1 RPM ratio (pull-down/input).

As to “GATGATTGTTCTCCCAGCTGATGAATTGACTACATCGAGTAAACAAATTTTCCTAATCTTTCTGTTCAAGCGCCATCTAC”, the binding signal is 1.22 RPM ratio (pull-down/input).

Regarding “GATGATTGTTCTCCCAGCTGATGAATTATATTGATCGAGTAAACAAATTTTCCTAATCTTTCTGTTCAAGCGCCATCTAC”, the binding signal is 2.09 RPM ratio (pull-down/input).

With “GATGATTGTTCTCCCAGCTGATGAATTGTCATTATCGAGTAAACAAATTTTCCTAATCTTTCTGTTCAAGCGCCATCTAC”, the binding signal is 1.31 RPM ratio (pull-down/input).

Consider “GATGATTGTTCTCCCAGCTGATGAATTATCTATATCGAGTAAACAAATTTTCCTAATCTTTCTGTTCAAGCGCCATCTAC”, for which the binding signal was 1.14 RPM ratio (pull-down/input).
